Screening data (PubChem BioAssay)
The list is not random: actives were taken first. Their share in the collection is about 8.8%.
HPGD block: inhibitors of human 15-hydroxyprostaglandin dehydrogenase (HPGD). P15428. purified HPGD, NADH fluorescence kinetic, PGE2 substrate. Potency, µM, without a hit: at the highest dose activity change, negative = inhibition, actives largely listed as inhibitors. 4.3% of 150,000 active; note: % is set by controls: 0 for no effect and ±100 for the full control effect
Target sequence (P15428 whole entry, looked up): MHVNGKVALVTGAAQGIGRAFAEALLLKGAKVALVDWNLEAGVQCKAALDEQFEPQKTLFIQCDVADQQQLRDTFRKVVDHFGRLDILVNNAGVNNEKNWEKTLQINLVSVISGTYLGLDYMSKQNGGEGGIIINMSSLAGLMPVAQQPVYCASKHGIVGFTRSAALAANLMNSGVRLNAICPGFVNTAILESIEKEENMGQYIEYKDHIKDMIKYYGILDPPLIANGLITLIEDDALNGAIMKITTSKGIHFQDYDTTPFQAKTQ
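20 nM HPGD preincubated 15 min at room temperature with compound in 50 mM Tris-HCl pH 8, 0.01% Tween 20. Started with 1 mM NAD+ and 30 uM prostaglandin E2; NADH fluorescence (360/450 nm) read 5 times over 30-s intervals, last minus first.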
HTT aggregate: inhibitors of mutant huntingtin aggregate formation in PC12 cells | AID 1688 | PC12 HttQ103-GFP aggregates, Acumen cytometry, 40 h | Potency, µM (highest dose often 46.1 µM), without a hit: at the highest dose activity change, negative = inhibition, usual class: inhibitors | 1.1% of 220,000 active; active = well fitted curve in the direction sought with a large enough effect; inconclusive = small, poorly fitted or top-dose-only effect, or another doubt; inactive = no such curve, though single readings can be large; an effect the other way counts as inactive or inconclusive; note: % is set by controls: 0 for no effect and ±100 for the full control effect; nearly all actives have a fitted effect of over 60% in size
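Steps: seed 1500 PC12 HTTQ103-GFP cells/well; add tebufenozide, 100 nM final; add compound titration; add ATPLite reagent; quantify GFP aggregates by laser scanning cytometry.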
ALDH1A1 inh: blocks purified human ALDH1A1 activity. AID 1030. Purified ALDH1A1, NADH fluorescence, propionaldehyde substrate. Potency, µM (titrated, usually from 75.3 µM), for the others: at the top dose activity, negative = inhibition, usual class: inhibitors. 7.3% of 220,000 active;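 note: plate controls were no enzyme wells and a reference inhibitor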
LMNA splice mod: modulators of lamin A splicing; HeLa LMNA splicing GFP/RFP minigene ratio, 48 h; Potency, µM (doses to about 46.1 µM), inactives show top-dose ratio change, negative = inhibition, usual class: inhibitors; 0.01% of 200,000 active; active = well fitted inhibition curve with a large enough effect in the signal ratio, with a control signal flat, not every such curve was filed as active; inconclusive = small, poorly fitted or top-dose-only effect, or effect the other way, or a change in a side signal; the % refers to the signal ratio; note: % is set by controls: 0 for no effect and ±100 for the full control effect
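S3 HeLa stable clones carrying a lamin A-EGFP splicing minigene plus DsRed2 were seeded at 600 cells/well in Opti-MEM with 2% FBS, pin-dosed and incubated 48 h at 37°C. Acumen cytometry (488 nm) gave the GFP/RFP total-intensity ratio.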
HTT ATP protect: protects HTT-Q103 PC12 cells, measured by ATP; 0.14% of 230,000 active; AID 1471; PC12 HTT-Q103 induced, cytoprotection, ATP luminescence, 40 h; Potency, µM (titrated, usually from 56.4 µM), inactives show cytoprotection (ATP increase), hits mostly activators; active = well fitted curve in the direction sought with a large enough effect; inconclusive = small, poorly fitted or top-dose-only effect, or another doubt; inactive = no such curve, though single readings can be large; an effect the other way counts as inactive or inconclusive; note: % of control where 0% means no effect; nearly all actives have a fitted effect of over 45% in size
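Cells were plated at 1500 per well in phenol red-free DMEM with 5% equine and 5% calf serum. Tebufenozide (100 nM final) and compounds were added, then ATPlite reagent, and luminescence was read.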
* marks the source's active call; other numbers are inactive results; ? = inconclusive; . = not tested or not shown; ! = not active in a repeat; [ ] = remark or other dose. Unless noted, calls come from the whole dose curve; as a rule, active = well fitted inhibition curve with a large enough effect (not every such curve was filed as active); inconclusive = small, poorly fitted or top-dose-only effect, or another doubt; inactive = no such curve, though single readings can be large or run the other way. Potency is the fitted concentration of half-maximal effect.

SMILES	HPGD block	HTT aggregate	ALDH1A1 inh	LMNA splice mod	HTT ATP protect
Cc1cccc(N2CCN(C(=O)Cn3c(-c4cccs4)cc4ccccc43)CC2)c1C	.	.	.	-9%[46 µM]	.
CC(C)N=C=NC(C)C	-10%	.	0%	.	-13%
COc1ccc(Nc2nc(N/N=C/c3ccc(N(C)C)cc3)nc(C)c2[N+](=O)[O-])cc1	-10%	-12%	7.9µM*	-9%	20%[10 µM]
NCCCCCCNS(=O)(=O)c1cccc2ccccc12	-26%	.	13µM*	.	12%
Cc1ccc(S(=O)(=O)N2c3ccccc3NC(=O)C2CC(=O)Nc2ccccc2)cc1 (configuration not stated)	-8%	23%	20µM*	-2%	-10%[10 µM]
O=S(=O)(Nc1ccc(N2CCCCC2)cc1)c1cccs1	25µM*	-10%	-2%	?	-3%
CCOc1ccc(NC(=O)c2sc3nc4n(c(=O)c3c2C)CCCC4)cc1	.	.	.	-3%[46 µM]	.
O=C1C=CC(=C(c2ccc(O)cc2)c2ccc(O)cc2)C=C1	14µM*	.	-10%	.	-147%
Cn1ccnc1Sc1nc2ccccc2nc1NS(=O)(=O)c1ccccc1	22µM*	-12%[9.22 µM]	-3%	-13%	-8%[4.97 µM]
Cc1cccc(NC(=O)c2cc(NC(=O)C3CC=CCC3C(=O)O)ccc2N2CCOCC2)c1 (configuration not stated)	-3%	-10%	3.2µM*	-12%	43%[10 µM]
N#CC(C#N)=C1C=CC=CN1/C(=C\c1ccco1)C(=O)c1ccc(Cl)cc1	20µM*	3.5µM*	-7%	?	?
O=C(CSc1nnc(CNc2ccccc2)o1)N1CCc2ccccc21	-9%	13%	16µM*	6%	-8%
CC(=O)Nc1ccc(S(=O)(=O)NCc2ccc(C)cc2)cc1	-15%	-22%	-8%	?	-3%
CC1CCN(C(=O)c2cc(F)c(F)cc2Cl)CC1	13µM*	-10%	3%	-9%	-2%[10 µM]
CCc1ccc(NC(=S)Nc2cccc3cnccc23)cc1	.	-27%	11µM*	-8%[9.22 µM]	-28%
CC(Oc1cccc(F)c1)C(=O)/C=C\N(C)C (configuration not stated)	?	16%	-5%	6%	-4%
NCCc1cnc[nH]1	-8%	-24%	1%	0.89µM*!	?
COc1ccc(C2NC(=O)NC(O)(C(F)(F)F)C2C(=O)c2ccc(C)cc2)cc1 (configuration not stated)	.	-3%	18µM*	2%	9%
COc1ccc(Nc2nc(N3CCCCC3)c3ccccc3n2)cc1	?	18µM*	13µM*	?	-82%
CCCCC[C@H](O)/C=C/[C@H]1OC(O)C[C@H](O)[C@@H]1C/C=C\CC(=O)O (some centres not stated)	-8%	.	-13%	.	-13%
CCCCC1CCC(C(=O)N2CCOCC2)CC1 (configuration not stated)	16µM*	13%	9%	3%	.
Cn1cc(S(=O)(=O)N2CCCCCC2)cc1C(=O)NCc1ccccc1Cl	.	.	.	21%[46 µM]	.
O=C1CN(CC(=O)N2CCCCC2)c2ccccc2O1	8%	-3%	-10%	?	9%[0.074 µM]
CC(C)[C@@H](OCc1ccccc1)[C@H](C)/C=N\OC[C@@H](O)[C@@H]1O[C@@H]2OC(C)(C)O[C@@H]2[C@H]1O	.	.	2%[13.5 µM]	.	-16%[10 µM]
COc1ccc(OCC(=O)Nc2ccc(C)cc2)cc1	16µM*	-10%	5%	-6%	-11%
SMILES	HPGD block	HTT aggregate	ALDH1A1 inh	LMNA splice mod	HTT ATP protect
C=CCC(C)(O)c1cccc(Br)c1 (configuration not stated)	-2%	.	13%	.	2%
COC(=O)C1=C(C)C(c2ccc(OC)cc2)NC(=S)N1 (configuration not stated)	-12%	22%	8.9µM*	6%	14%
COC(=O)c1cn[nH]c1NC(=S)Nc1ccc(C)cc1Cl	-27%	?	7.9µM*	15%	-52%[10 µM]
COc1cccc(CN2CCN(Cc3nc(-c4cccc(F)c4F)oc3C)CC2=O)c1	.	-10%[9.22 µM]	25µM*	?	-8%[10 µM]
O=C(CN1C(=O)C2CC=CCC2C1=O)NCc1cccs1 (configuration not stated)	.	7%	28µM*	2%[46 µM]	-14%
CCn1c(C)cc2c(c1=O)C(c1ccc3c(c1)OCO3)C(C#N)=C(N)O2 (configuration not stated)	-15%	20%	-16%	-2%	9%
Cc1cc(/C=N/NC(N)=S)c(C)n1-c1cccc(Cl)c1	.	-6%	25µM*	1%[46 µM]	.
O=C(CSc1nc2cc(Cl)ccc2c(=O)n1Cc1ccco1)Nc1ccc(S(=O)(=O)N2CCOCC2)cc1	-9%	-2%	7.9µM*	7%	14%[0.074 µM]
CC(C)CC(=O)NC(=S)Nc1ccccc1F	20µM*	15%	-4%	9%	-12%
O=C(Nc1ccccc1)Nc1ncc([N+](=O)[O-])s1	.	11µM*	?	?	14%[10 µM]
O=C(Nc1ccc2c(c1)CCC2)C1CCCO1 (configuration not stated)	18µM*	-14%	14%	-7%	-4%[0.074 µM]
COc1cccc(-n2c(C)cc(/C=C3/C(=N)N4C(=NC3=O)SN=C4S(C)(=O)=O)c2C)c1	.	5%	32µM*	.	-66%
CC[C@@H]1OC(=O)[C@@H](C)[C@H](O[C@@H]2C[C@@](C)(OC)[C@@H](O)[C@H](C)O2)[C@H](C)[C@H](O[C@@H]2O[C@@H](C)C[C@@H](N(C)C)[C@H]2O)[C@@](C)(O)C[C@H](C)C(=O)[C@@H](C)[C@H](O)[C@@]1(C)O	.	.	.	.	-29%
Cc1cn2c(=O)cc(COC(=O)c3ccc(NC(=O)COc4ccc(C)c(C)c4)cc3)nc2s1	.	.	.	7%[46 µM]	.
COc1cc(OC)c(NC(=O)CN(C)S(=O)(=O)c2ccc3c(c2)CCCC(=O)N3)cc1Cl	.	.	.	-3%[46 µM]	.
Cc1cccc(N2CCN(C3=NC(=O)C(=C4CCCCC4)S3)CC2)c1	-6%	?	6.3µM*	?	9%[10 µM]
O=C(c1ccc(CNS(=O)(=O)c2ccc(Br)cc2)cc1)N1CCCC1	.	-22%	?	.	-30%
CC1(C)c2ccccc2N2CCC(=O)NC21/C=C/c1ccco1 (configuration not stated)	-8%	-19%	1%	10%	-6%[0.074 µM]
COC(=O)C/C=C\[C@@H](C)[C@@H](/C=N\OC[C@@H](C)[C@H](OCc1ccccc1)C(C)C)OC	.	.	-2%[13.5 µM]	.	4%[10 µM]
Fc1ccc(-n2nnc(-c3cnc4ccccc4c3)n2)cc1	.	-4%[9.22 µM]	5%	.	-26%[10 µM]
COc1ccc(S(=O)(=O)n2nc(C)c(S(=O)(=O)N3CCCCCC3)c2C)cc1OC	.	.	.	-2%[46 µM]	.
NCCC[C@@H](N)C(=O)O	-8%	.	-2%[13.5 µM]	.	-8%[10 µM]
O=C(Cn1nnc2ccccc2c1=O)N1CCCc2ccccc21	-5%	-3%	?	5%	0%
Cn1cc(CN2CCc3c([nH]c4ccccc34)C2C2CCCCC2)cn1 (configuration not stated)	.	15%[9.22 µM]	13µM*	-1%[46 µM]	2%[10 µM]
CCN(CC)c1ccc(/C=N/NC(=O)OC)c(O)c1	?	-2%	?	0%	-51%
CCOc1ccc(NC(=O)c2ccc(NCC(=O)N3CCCCCC3)cc2)cc1	.	-2%	6.3µM*	16%[46 µM]	-3%[10 µM]
Nc1nc2c(s1)CCc1c-2cnn1-c1ccccc1	?	-13%	?	?	-64%
Cn1c(=O)c2c(n3cnnc13)-c1ccccc1CC21CCCC1	-11%	1%	11µM*	?	18%[10 µM]
